# PubChem BioAssay
# Activity calls are given as the source filed them.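 The calls were made as follows, unless noted: active = inhibition at or above 50% at 10 µM; inactive = inhibition below 50%.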
# What was measured:
# [1] = inhibitors of TNFa-induced NFkB p65 translocation, primary screen, imaging, HUVEC, MLSMR starter and 10KST1 sets (AID 438;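 active = inhibition above 20% together with a positive visual image hit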;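 also: compound added about 3h40 before a 20 min TNFalpha stimulation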;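 as to inhibition: signal is the nuclear over cytoplasmic p65 intensity ratio per well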); conditions: HUVEC TNFa-induced p65 nuclear translocation; cell count: measured here: nuclei count (cytotoxicity indicator), at 2.08 µM; inhibition: at 2 µM, stronger effect = higher value, 0% TNFa-plus-vehicle, 100% no-TNFa wells
# [2] = reduction of polyQ htt aggregates in cells – imaging, exon1htt(103Q)mCFP cells, high-content imaging, primary screen (AID 483;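 active = visual image review flags a hit and inhibition of aggregation exceeds 20%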;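 also: compound exposure lasted 3 days before fixation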;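 as to nuclei count: percent of the per-plate median nuclei count of sample wells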); conditions: exon1htt(103Q)mCFP cell line, aggregate imaging, at 2 µM; inhibition of aggregation: stronger effect = higher value; nuclei count: measured here: cell count, toxicity
# [3] = endothelial E-selectin expression blockers – imaging, HUVEC, immunofluorescence, MLSMR starter and 10KST1 sets, primary screen (AID 487;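 active = visually confirmed hit in the image check and inhibition above 20%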;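 as to inhibition: signal is fraction of cell area covered by stained E-selectin grains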;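 as to nuclei count: 100% = median nuclei count of all wells on the same plate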); conditions: HUVEC TNFalpha-induced E-selectin immunofluorescence imaging, at 2 µM; inhibition: stronger effect = higher value; nuclei count: measured here: cell number, toxicity
# [4] = target: Voltage-gated potassium channel subunit beta-2 (Rattus norvegicus) (UniProt P62483); assay: inhibitors of rat Kvbeta2 reductase activity – biochemical, NADPH fluorescence, primary screen (AID 622;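 active = fluorescence slope higher than the sample average by over 3 SD, cut at about -0.22 in these data, passing the limit was not always enough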;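 also: slope of raw intensity against log time taken from 70 to 1610 s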); conditions: recombinant KvBeta, 4-cyanobenzaldehyde reduction, at 10 µM, stronger effect = higher value
# Chain of Voltage-gated potassium channel subunit beta-2 (Rattus norvegicus) (P62483 whole entry, looked up): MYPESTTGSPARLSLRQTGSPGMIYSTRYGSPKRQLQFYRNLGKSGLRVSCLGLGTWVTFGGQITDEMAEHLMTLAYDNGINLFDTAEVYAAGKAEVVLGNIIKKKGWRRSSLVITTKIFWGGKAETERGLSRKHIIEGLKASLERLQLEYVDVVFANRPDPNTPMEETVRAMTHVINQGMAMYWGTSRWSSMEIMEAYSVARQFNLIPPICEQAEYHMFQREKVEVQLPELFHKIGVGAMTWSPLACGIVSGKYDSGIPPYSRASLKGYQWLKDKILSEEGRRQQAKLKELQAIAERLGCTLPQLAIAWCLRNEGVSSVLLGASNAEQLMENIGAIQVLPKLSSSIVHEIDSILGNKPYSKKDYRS
# [5] = target: Voltage-gated potassium channel subunit beta-2 (Rattus norvegicus) (UniProt P62483); assay: enhancers of rat Kvbeta2 NADPH turnover – biochemical, NADPH fluorescence, primary screen (AID 623;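 active = NADPH fluorescence slope more negative than the mean of all samples by about 3 SD, 99.7% confidence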;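 also: fluorescence intensity change per second fitted from 20 to 320 s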); conditions: Recombinant KvBeta, NADPH fluorescence decrease slope, 10 min; at 10 µM; stronger effect = lower value
# [6] = target: Alpha-2C adrenergic receptor (Homo sapiens) (UniProt P18825); assay: compounds altering alpha2C-coupled GIRK flux – cell-based, HEK293 alpha2C/GIRK1/2, thallium flux, primary screen (AID 624;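 active = fluorescence slope after compound addition differing from the mean of all screened samples at 99.7% confidence, in either direction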;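 also: slope of fluorescence ratio to pre-addition baseline per second over 15 to 24 s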); conditions: thallium flux BTC fluorescence, at 10 µM, actives lie on both sides
# Chain of Alpha-2C adrenergic receptor (Homo sapiens) (P18825 whole entry, looked up): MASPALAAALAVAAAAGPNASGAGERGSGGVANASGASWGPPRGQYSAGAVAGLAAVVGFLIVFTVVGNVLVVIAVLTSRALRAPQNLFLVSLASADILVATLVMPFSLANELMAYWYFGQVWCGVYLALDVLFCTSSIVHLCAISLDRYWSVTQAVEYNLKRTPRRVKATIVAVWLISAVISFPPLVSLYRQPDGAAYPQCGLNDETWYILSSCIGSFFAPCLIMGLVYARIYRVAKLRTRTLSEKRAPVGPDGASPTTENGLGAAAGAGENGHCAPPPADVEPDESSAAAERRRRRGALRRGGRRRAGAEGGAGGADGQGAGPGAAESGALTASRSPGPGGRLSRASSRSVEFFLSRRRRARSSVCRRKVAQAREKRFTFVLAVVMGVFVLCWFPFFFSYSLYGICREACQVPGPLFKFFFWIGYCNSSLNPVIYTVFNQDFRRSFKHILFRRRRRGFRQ
# [7] = blockers of RIG-like receptor reporter activation – cell-based, Sendai virus stimulus, luciferase, 10K MLSCN set, TLR/RLR signaling modifier project, primary screen (AID 602276); conditions: HEK293 RL24 IRF3 luciferase reporter, at 10 µM, stronger effect = higher value;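 also: firefly luciferase from ISG56 promoter only with Renilla not read in this screen; 0% = Sendai virus plus DMSO and 100% = medium plus DMSO without virus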
# [8] = TLR3 IRF3 reporter activation blockers – cell-based, poly I:C stimulus, luciferase, 10K MLSCN set, primary screen (AID 602277;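 active = inhibition of the reporter signal at or above 50%; inactive = inhibition below 50%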); conditions: HEK293-TLR3 RL24 IRF3 luciferase reporter, at 10 µM, stronger effect = higher value
Structure (SMILES),cell count [1],inhibition [1],inhibition of aggregation [2],nuclei count [2],inhibition [3],nuclei count [3],fluorescence slope [4],NADPH fluorescence slope [5],slope [6],inhibition [7],inhibition [8]
Cc1ccc(C)c(N2CCN(Cc3nnnn3C3CCCCC3)CC2)c1,458,-4.4% (inactive),-7.6% (inactive),123%,-49.3% (inactive),112%,-0.626 (inactive),-2.5e-05 (inactive),0.00597 (inactive),11.6% (inactive),34.8% (inactive)
O=c1[nH]c(Nc2ccccc2)cc2ccccc12,526,-14.6% (inactive),-7.1% (inactive),101%,-33.7% (inactive),96.7%,-0.132 (inactive),1.3e-05 (inactive),0.00342 (inactive),7.19% (inactive),7.53% (inactive)
CCOc1ccccc1OCCn1nnc2ccccc21,312,-0.2% (inactive),-1.3% (inactive),114%,-6.1% (inactive),109%,-0.443 (inactive),-5.5e-05 (inactive),0.0043 (inactive),1.2% (inactive),-3.68% (inactive)
Cc1ccc2[nH]c(=O)c(C(c3nnnn3CCc3ccccc3)N3CCOCC3)cc2c1 (centres undefined),715,-3.9% (inactive),1.1% (inactive),99%,-38.7% (inactive),95.6%,-0.482 (inactive),-4.6e-05 (inactive),0.0072 (inactive),0.935% (inactive),26.5% (inactive)
CCOC(=O)c1sc2nc(NC(=O)COc3ccccc3)sc2c1C,715,-6.9% (inactive),9.3% (inactive),106%,-12.6% (inactive),105%,-0.591 (inactive),-1.3e-05 (inactive),0.00688 (inactive),-24% (inactive),-40.4% (inactive)
Cc1nc(-c2cccc(-c3noc(C)n3)c2)no1,341,2.2% (inactive),-8.5% (inactive),105%,11.4% (inactive),108%,-0.473 (inactive),-4.9e-05 (inactive),0.00665 (inactive),-12.8% (inactive),-3.56% (inactive)
Cn1c(=O)oc2cc(S(=O)(=O)N3CCCC(C(=O)NCC4COc5ccccc5O4)C3)ccc21 (centres undefined),751,-1.9% (inactive),-6.6% (inactive),105%,-40.9% (inactive),124%,-0.575 (inactive),1.7e-05 (inactive),0.00726 (inactive),-12.4% (inactive),-5.33% (inactive)
Cn1c(=O)[nH]c(=O)c2c1nc(N1CCCCC1)n2CCSc1ncccn1,637,-11.8% (inactive),-16.6% (inactive),93%,-20.6% (inactive),122%,-0.438 (inactive),-6.7e-05 (inactive),0.00492 (inactive),10% (inactive),25.5% (inactive)
c1ccc(-c2nc3ccccc3nc2-c2ccccn2)nc1,746,-8.5% (inactive),4.8% (inactive),93.9%,-17.4% (inactive),118%,-0.491 (inactive),-3.4e-05 (inactive),0.0056 (inactive),11.1% (inactive),14.2% (inactive)
